Tau fibril ThT: qHTS for Inhibitors of Tau Fibril Formation, Thioflavin T Binding; Microtubule-associated protein tau (Homo sapiens), P10636; Potency, µM (titrated, usually from 57.4 µM), inactives show at the highest dose activity, negative = inhibition, usual class: inhibitors; recombinant tau K18 P301L, heparin-induced fibrillization, ThT fluorescence; AID 1460, 2008; hit rate 2.1% among 270,000; also: nearly all actives have a fitted effect of over 55% in size
Target sequence (P10636 561-689 P618L limits assumed): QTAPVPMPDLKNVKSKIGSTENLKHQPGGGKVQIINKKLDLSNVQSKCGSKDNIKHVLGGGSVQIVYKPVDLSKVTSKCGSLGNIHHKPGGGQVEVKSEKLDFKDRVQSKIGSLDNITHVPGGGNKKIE
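Heparin-induced (20 uM) aggregation of recombinant human K18 P301L tau, 15 uM unlabeled with 0.24 uM labeled, pH 7 acetate buffer, 6 hr at 37 C with compound. Fibrils quantified by 30 uM ThT fluorescence after 1 hr ambient incubation.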
Tau fluor cs: Counterscreen qHTS for Inhibitors of Tau Fibril Formation, Fluorescence Polarization. tau K18 P301L Alexa594 fluorescence, heparin fibrillization. Potency, µM (doses to about 57.7 µM), for inactives: top-dose activity change, negative = decrease. hit rate 0.93% among 280,000; also: nearly all actives have a fitted effect of over 55% in size
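Human tau K18 P301L (15 uM unlabeled, 0.24 uM Alexa 594-labeled) in 100 mM sodium acetate pH 7 with 20 uM heparin, 6 hr at 37 C. ThT 30 uM added, 1 hr ambient; Alexa 594 FP and total fluorescence read at 555/632 nm.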
RORgamma inh: qHTS for inhibitors of ROR gamma transcriptional activity. Potency, µM (highest dose often 53.6 µM), for the others: at the top dose activity change, negative = inhibition, hits mostly inhibitors. Nuclear receptor ROR-gamma (Mus musculus), P51450. hit rate 5.4% among 310,000. Drosophila S2 Gal4-RORgamma UAS-luciferase reporter, 20 h; also: nearly all actives have a fitted effect of over 60% in size
Target sequence (P51450 whole entry, looked up, the tested form may be a part): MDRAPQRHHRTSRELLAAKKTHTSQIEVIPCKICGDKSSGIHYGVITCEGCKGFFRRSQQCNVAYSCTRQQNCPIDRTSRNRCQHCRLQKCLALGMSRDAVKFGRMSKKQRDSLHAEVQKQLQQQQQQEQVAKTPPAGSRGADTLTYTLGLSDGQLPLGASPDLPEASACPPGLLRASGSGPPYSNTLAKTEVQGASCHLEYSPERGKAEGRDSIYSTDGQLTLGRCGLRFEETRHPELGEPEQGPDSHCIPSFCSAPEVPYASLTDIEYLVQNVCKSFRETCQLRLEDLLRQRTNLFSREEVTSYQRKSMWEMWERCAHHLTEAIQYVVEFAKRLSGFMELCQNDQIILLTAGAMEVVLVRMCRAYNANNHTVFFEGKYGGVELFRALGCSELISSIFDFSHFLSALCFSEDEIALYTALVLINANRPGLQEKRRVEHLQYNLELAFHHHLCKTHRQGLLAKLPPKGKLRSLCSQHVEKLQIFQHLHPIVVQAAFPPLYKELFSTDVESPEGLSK
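Stable Schneider cell line, Gal4 DNA-binding domain fused to ROR gamma, UAS-luciferase. Cmpd 1 hr RT → CuSO4 700 uM final → 20 hr RT → luciferase reagent 10 min → luminescence.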
Tau FP inhib: qHTS for Inhibitors of Tau Fibril Formation, Fluorescence Polarization | Microtubule-associated protein tau (Homo sapiens), P10636 | K18 P301L tau heparin fibrillization, Alexa594 FP, 6 h | Potency, µM (series often up to 57.7 µM), without a hit: at the highest dose activity, negative = inhibition, usual class: inhibitors | hit rate 0.39% among 280,000; also: nearly all actives have a fitted effect of over 55% in size
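Heparin (20 uM) drove fibril formation of recombinant tau K18 P301L, 15 uM unlabeled with 0.24 uM Alexa 594 label, for 6 hr at 37 C in 100 mM sodium acetate pH 7. Fluorescence polarization (555/632 nm) read 1 hr after 30 uM ThT.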
VP16 counter: VP16 counterscreen qHTS for inhibitors of ROR gamma transcriptional activity; Drosophila S2 Gal4-VP16 UAS-luciferase, luminescence, 20 h; Potency, µM (top dose mostly 53.6 µM), for inactives: top-dose activity, negative = inhibition, actives largely listed as inhibitors; hit rate 3.5% among 310,000; AID 2546, 2010;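 also: Gal4-VP16 expression switched on by copper sulfate through the metallothionein promoter; nearly all actives have a fitted effect of over 50% in size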
Numbers without * were called inactive; ? = inconclusive; . = no result shown; [ ] = remark or other dose. This is a sample that favours compounds with a hit; in the whole collection about 7.3% have one here. Calls follow the shape of the dose curve; as a rule, active = well fitted curve in the direction sought with a large enough effect; inconclusive = small, poorly fitted or top-dose-only effect, or another doubt; inactive = no such curve, though single readings can be large; an effect the other way counts as inactive or inconclusive. % is scaled to controls: 0 for no effect and ±100 for the full control effect; potency is read from the fitted curve at half-maximal effect.

SMILES	Tau fibril ThT	Tau fluor cs	RORgamma inh	Tau FP inhib	VP16 counter
Cc1cccc(OCC(=O)Nc2ccc(NC(=O)c3ccco3)cc2)c1	.	.	12%	.	1%
Cc1ccc(OCCn2nnc3sc4c(c3c2=O)CCC(C(C)(C)C)C4)cc1 (configuration not stated)	-11%	-11%	.	-5%	.
CCn1cc(Cl)c(C(=O)Nc2nc3ccccc3n2CCN2CCCCC2)n1	1%	-1%	10µM*	-2%	8.9µM*
O=C(NS(=O)(=O)Oc1ccc(F)c(Cl)c1)OC[C@@H]1CCCN2CCCCC12 (some centres not stated)	4%	-1%	-12%	0%	-9%
Fc1ccc(-n2cc(-c3ccccc3)c3c(NC4CCCCC4)ncnc32)cc1	-11%	-5%	.	7%	.
O=C(Cc1ccc(Cl)cc1)Nc1nc2ccccc2[nH]1	-5%	-4%	0.28µM*	-8%	7.1µM*
COc1ccc(C(=O)NNC(=S)NC(=O)/C=C/c2cccs2)cc1	-5%	9%[2.34 µM]	?	4%	-4%
O=C(Oc1c(-c2ccccc2)c(=O)n2c3c(cccc13)CC2)c1ccc(F)cc1	?	-18%	23%	-5%	-9%
COc1ccccc1C(=O)NCc1ccncc1	1%	2%	11%	6%	0%
COc1ccc(C[C@@](C)(N)C(=O)O)cc1OC	.	.	-8%[2.98 µM]	.	3%[17 µM]
O=C(CSc1nnc(-c2ccc(O)cc2)o1)N1CCOCC1	15%	16%	4%	-1%	4%
COc1cccc2sc(Nc3nc(-c4cc5ccccc5oc4=O)cs3)nc12	10%	7%	?	-2%	?
CCC1Sc2ccc(S(=O)(=O)CCC(=O)Nc3cc(C)ccn3)cc2NC1=O (configuration not stated)	.	.	6%	.	-4%
CCOc1ccccc1NC(=O)C(=O)CC(=O)c1ccc(OC)cc1	.	.	6.3µM*	.	4µM*
CCC(Sc1nc2ccsc2c(=O)n1Cc1ccc(C(=O)O)cc1)C(=O)Nc1ccc(C)c(Cl)c1 (configuration not stated)	.	.	23%	.	-4%
Cc1sc2ncn(CC(=O)Nc3cccc(C(F)(F)F)c3)c(=O)c2c1S(=O)(=O)N1CCN(C)CC1	-6%	-19%	.	-4%	.
C=CCc1c(C)[nH]c2c(OC)cccc2c1=S	-15%	-7%	11µM*	-10%	?
Cc1oc(=O)oc1CN1CCN(c2cc3c(cc2F)c(=O)c(C(=O)O)c2n3C(C)S2)CC1 (configuration not stated)	.	.	-9%[10 µM]	.	-6%
C/C(CC(=O)NCc1ccco1)=N\NC(=O)c1ccc(Cl)cc1Cl	.	.	-32%	.	7%
CCOC(=O)COn1c(-n2nc(C)cc2C)nc2ccccc2c1=O	.	.	18µM*	.	14µM*
COc1ccc(-c2cn3ccccc3n2)cc1OC	-18%	-5%	5%	10%	-16%
CCCC[C@H](NC(=O)[C@H](CO)NC(=O)[C@H](Cc1ccc(O)cc1)NC(=O)[C@H](CO)NC(C)=O)C(=O)N[C@@H](CCC(=O)O)C(=O)N[C@@H](Cc1cnc[nH]1)C(=O)N[C@H](Cc1ccccc1)C(=O)N[C@@H](CCCNC(=N)N)C(=O)N[C@@H](Cc1c[nH]c2ccccc12)C(=O)NCC(=O)N[C@@H](CCCCN)C(=O)N1CCC[C@H]1C(=O)N[C@H](C(N)=O)C(C)C	.	.	-15%	.	-5%
CCOC(=O)Cn1c(=O)n(Cc2ccco2)c(=O)c2ccc(C(=O)NC3CCCC3)cc21	-13%	-15%	-29%	-8%	13%
CCOc1ccc(/C=N/NC(=S)NC2CC3CC2C2C=CCC32)cc1 (configuration not stated)	-2%	-18%	5µM*	-5%	4.5µM*
Cc1c(Cl)cccc1NC(=S)NCCN1CCOCC1	-4%	1%	?	-2%	-10%
SMILES	Tau fibril ThT	Tau fluor cs	RORgamma inh	Tau FP inhib	VP16 counter
Cc1cccc(OCC(=O)N/N=C/c2ccc(N(C)C)cc2)c1	3.5µM*	-29%	-3%	7%	7%
COC[C@H]1O[C@@H](c2c(OC)cc(OC)cc2OC)[C@H](OC)[C@@H](OC)[C@@H]1OC	0%	-2%	8%	1%	-14%
Cc1ccc2nc(C(O)C(O)c3nc4ccc(C)cc4[nH]3)[nH]c2c1 (configuration not stated)	7%	7%	7.1µM*	1%	7.9µM*
CCOC(=O)c1sc(NCc2ccco2)c(-c2nc3ccccc3s2)c1N	?	?	19%	4%	6%
CCOC(=O)N1CCN(CC(=O)Nc2nc3ccc(OC)cc3s2)CC1	.	.	15%	.	5%
CCCn1nnnc1NC(=O)COc1ccc(CC)cc1	9%	4%	10µM*	-1%	11µM*
COC(=O)c1ccc(C(=O)OC)c(NC(=S)N2CCCC(C)C2)c1 (configuration not stated)	-13%	-13%	7.9µM*	-9%	7%
c1ccc(N/N=C(\Cc2nc3ccccc3[nH]2)c2ccccc2)cc1	?	16µM*[quencher]	-16%[10 µM]	1%	?
Cc1cc(=O)[nH]c(-n2nc(C)cc2C)n1	-16%	-2%	1.6µM*	2%	3.2µM*
CCCCCCOC(=O)C[N+](C)(C)CCOC1CC2CCC1(C)C2(C)C (configuration not stated)	?	-20%	?	3%	6%
CCN(Cc1ccccc1)S(=O)(=O)c1ccc(C(=O)Nc2nnc(C)o2)cc1	.	.	0.56µM*	.	0.56µM*
COc1ccc(C(=O)N/C(N)=N/c2nc3ccccc3o2)cc1	?	-9%	8.9µM*	-2%	?
CCNc1ncc2nc(-c3cc(F)cc(F)c3)c(=O)n(CCC#N)c2n1	.	.	-3%	.	-11%
COc1ccc(CN(Cc2nc3ccccc3c(=O)[nH]2)C(=O)NC2CCCCC2)cc1	-18%	-13%	13µM*	9%	?
Cc1onc(-c2c(F)cccc2Cl)c1C(=O)NCC1COc2ccccc2O1 (configuration not stated)	-3%	-8%	32%	2%	-4%
N=C1N(/N=C/c2ccccc2)C(=Nc2ccccc2)C(=S)N1c1ccccc1	?	-24%	4.5µM*	?	5µM*
COc1ccc(CNC(=S)NCc2ccc(F)cc2)cc1	.	.	11µM*	.	?
O=C(CNc1ccc(F)cc1)N/N=C/c1c(O)ccc2ccccc12	.	.	1.3µM*	.	2.8µM*
Oc1ccc(N=Cc2ccc(-c3cccs3)s2)cc1	7.9µM*	?	-27%	14µM*	?
CCN(C(=O)CCS(=O)(=O)c1ccc2c(c1)CCN2C(C)=O)c1cccc(C(F)(F)F)c1	-6%	-11%	.	-5%	.
CCOC(=O)CSc1nnc2c3ccccc3n(CC)c2n1	.	.	36%	.	0%
Cc1ccc(Oc2coc3cc(OCC(=O)NC4CCCCC4)ccc3c2=O)cc1	-6%	-4%	.	3%	.
Cc1cc2cc(C(c3nnnn3Cc3ccco3)N3CCc4ccccc43)c(=O)[nH]c2cc1C (configuration not stated)	25µM*	-28%	5%	?	-2%
